# Screens: PubChem BioAssay, several laboratories
# Shown are actives, neighbours in structure and some others; about 3.4% of the full set was active somewhere.
# TWEAK-Fn14 inh: inhibitors of TWEAK-Fn14 interaction signaling; actives 2% (n = 360,000); TWEAK-stimulated Fn14 reporter cells, luciferase luminescence, 8 h; inhibition, % at 10 µM; AID 1159606; in the data active means inhibition above about 50%
# LMP1 NFkB inh: inhibitors of Epstein-Barr LMP1-induced NF-kappaB reporter; LMP1-induced NF-kappaB luciferase reporter cells, luminescence; inhibition, % at 12.5 µM; actives 0.69% (n = 350,000); AID 504558; in the data active means inhibition above about 41%; inconclusive means no clear call, values can overlap the other calls;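 further: 0% = neutral control wells and 100% = reference inhibitor control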
# TROY signal inh: inhibitors of TROY-dependent NF-kB signaling; Q293 LMP1-TROYcd NF-kB luciferase reporter, 4 h; inhibition, % at 10 µM; actives 0.98% (n = 360,000); AID 1347056;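 active means compounds whose plate-normalised and pattern-corrected inhibition of the luciferase reporter signal at the single screening dose is 50% or more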
# Shn3 3UTR inh: inhibitors of Schnurri-3 3'UTR reporter in osteoblasts | Clone20 osteoblast Shn3 3'UTR firefly luciferase, 24 h | inhibition, % at 12.5 µM | actives 0.52% (n = 360,000) | AID 588674;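 active means mean inhibition of at least 75% with every replicate also reaching 75%; inconclusive means mean inhibition at least 75% but some replicate below; inactive means mean inhibition below 75%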;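 further: 0% = median of neutral control wells and 100% = pilot-screen positive control compound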
# HIF-2a inh: HIF-2a inhibition | inhibition, % at 18.8 µM | 786-0 RCC cells HIF-2a reporter, luciferase luminescence, overnight | AID 624352 | actives 0.72% (n = 360,000);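 active means inhibition of the luminescence signal of 40% or more relative to plate controls, in a single-dose primary screen at 18.75 µM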
# MITF TRPM1 inh: reduces MITF-dependent TRPM1 promoter luciferase signal; SK-MEL-5 TRPM1 promoter luciferase, 24 h; inhibition, % at 12.5 µM; actives 0.83% (n = 330,000);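 active means mean inhibition across replicates of 60% or more, whatever share of single replicates reaches that level; inconclusive means some that reach 60%, reason not given; inactive means mean inhibition across replicates below 60%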
# * hit, by the source's call; ? = inconclusive; · = no result shown.
SMILES,TWEAK-Fn14 inh,LMP1 NFkB inh,TROY signal inh,Shn3 3UTR inh,HIF-2a inh,MITF TRPM1 inh
C=CCN1C(=O)/C(=C\c2ccc(Cl)cc2)N=C1SCC(=O)NCCC,-17,4,-16,-10,5,-7
Oc1ccc(-c2csc(Nc3ccccn3)n2)cc1,6,-29,-27,-49,-293,-52
C=CCn1c(C)cc(C2=NNC(=NC(C)(C)C)SC2)c1C,83*,57*,28,11,49*,79*
C[C@H](CO)N1C[C@H](C)[C@H](CN(C)C(=O)Nc2ccc(-c3cccs3)cc2)OCc2cnnn2CCCC1=O,-4,4,-5,-12,-39,·
CCOc1cc(C(C(=O)NCC2CCCO2)N(C(=O)Cn2nnc3ccccc32)c2ccccc2C(C)=O)ccc1O (centres undefined),17,-4,-2,9,5,6
O=C1C(O)=C(O)C(=O)c2ccccc21,4,-4,1,-1,14,37
CC1(C)Nc2ccccc2C(=O)N1c1ccccc1,-9,62*,-20,-19,-118,-40
COc1cccc(NC(=O)N2CCc3nc(NCc4cccc(Oc5ccccc5)c4)ncc3C2)c1,54*,·,18,57,-18,·
O=C(NCCc1cn2ccccc2n1)c1cc(COc2ccc3ncccc3c2)on1,66*,12,41,75,-14,27
CCCCOc1ccc(C(=O)Nc2ccc(N3CCN(C(=O)C(C)C)CC3)cc2)cc1,59*,12,23,25,13,41
CC(C)c1ccc(C2C3=C(CC(C)(C)CC3=O)NC3=C2C(=O)c2ccccc23)cc1 (centres undefined),61*,-10,36,23,-14,17
O=C1NC[C@@H](CCCCN2CCN(CC3CCCCC3)C(=O)C2=O)N(CC2CCCCC2)C1=O,24,·,-10,·,-9,·
CC(=O)c1ccc(S(=O)(=O)N(C)CC(=O)Nc2ccc(C)cc2)cc1,10,1,5,0,-5,8
CN(CCc1ccccc1)C(=O)c1ccc(NC(=O)Cc2ccc(NC(=O)C3CCCN(C(=O)C4CC4)C3)cc2)cc1 (centres undefined),19,5,-2,-6,-15,-1
O=C(/C=C\Nc1ccc2c(c1)OCO2)c1ccc(Cl)s1,53*,-71,16,-10,-338,-50
CC1=C(C(=O)N2CCOCC2)CC(CC(=O)NC2CCCC2)C(=O)N1Cc1ccc(F)cc1 (centres undefined),8,9,-8,-6,2,·
Cn1cncc1C#Cc1c(C=O)n(C)c2ccccc12,-21,-3,4,-14,12,-6
Cc1ccc(Cl)cc1N1CCN(C(=O)c2ccc(CS(=O)Cc3ccc(Cl)cc3)o2)CC1 (centres undefined),10,-1,54*,0,11,11
COC(=O)c1c(-c2ccc(Br)cc2)csc1NC(=O)Cc1ccc(OC)c(OC)c1,32,19,-18,55,14,-1
CC(=O)N(/N=C1\Sc2ccccc2C1=O)c1ccccc1C,19,-41,-47,-30,-276,-3
COc1cccc2cc(C(=O)C3=C(O)C(=O)N(CCN(C)C)C3c3ccc(Cl)cc3)oc12 (centres undefined),60*,-4,-1,-12,12,-1
O=C(CCNS(=O)(=O)c1ccc2[nH]c(=O)oc2c1)Nc1ccccc1,10,3,-12,-2,11,-12
C[C@H](CO)N1C[C@H](C)[C@@H](CN(C)C(=O)Nc2ccc3c(c2)OCO3)Oc2c(NC(=O)Nc3ccccc3)cccc2C1=O,-4,-2,-7,-9,-11,-1
C[C@H](CO)N1C[C@H](C)[C@@H](CN(C)S(=O)(=O)c2ccccc2)Oc2c(NC(=O)Nc3ccc(C(F)(F)F)cc3)cccc2C1=O,8,3,34,26,-13,9
Cc1ccc(C)c(NC(=O)CSc2nc3nc(-c4cccs4)cc(C(F)(F)F)c3c(=O)[nH]2)c1,7,-10,53*,-5,-4,11
SMILES,TWEAK-Fn14 inh,LMP1 NFkB inh,TROY signal inh,Shn3 3UTR inh,HIF-2a inh,MITF TRPM1 inh
CCN(CC)c1ccc(C(=O)NNC(=O)CCl)cc1,8,-3,19,32,4,6
COc1ccc(CC(Cc2ccc(OC)c(OC)c2)NC=O)cc1OC,12,1,1,0,9,·
NC(=O)c1cccc(-c2noc(-c3ccccc3F)n2)c1,36,11,-11,1,-156,-31
Cc1c(/C=N/NC(=O)c2cccnc2)c2ccccc2n1Cc1ccccc1,56*,3,12,70,-4,22
COc1ccc(/C=N/Nc2ccc(C(=O)O)cc2)c(OC)c1OC,-6,-8,22,-37,-159,-108
CS(=O)(=O)n1nc(-c2ccc(Cl)cc2)nc1N,-8,-8,-21,2,-53,-26
CC1(c2ccccc2)CC(C)(C)N2C(=O)C3(C(C#N)=C(N)Oc4cc(O)ccc43)c3cccc1c32 (centres undefined),57*,5,33,15,33,3
COc1ccc(-c2cc3nc(C)cc(N)n3n2)cc1,60*,40,10,30,-30,12
C(CCN1CCOCC1)CN1CCOCC1,-9,·,64*,0,-2,·
COc1cc(OC)c(OC)cc1/C=N/NC(=O)CCc1c(C)n[nH]c1C,-6,5,18,-11,17,10
CSc1ccc(CNC(=O)CCn2ccc3cc(S(=O)(=O)N4CCCC4)ccc32)cc1,3,-6,2,-10,7,7
O=C(NCc1cc(Br)cc(Br)c1OC(=O)c1ccccc1[N+](=O)[O-])c1ccccc1,55*,7,34,23,-6,-1
COCCN(C(=O)Cc1cccs1)C(C(=O)NCc1ccc(OC)cc1)c1ccc(OC)cc1 (centres undefined),-1,5,-21,16,10,9
COc1ccc(/C=N\NC(=O)c2ccccc2OC)cc1COc1ccccc1C,11,3,23,-6,2,-12
Cc1cccc2c3nc4ccccc4nc3n(CCCN3C(=O)c4ccccc4C3=O)c12,71*,-6,-10,5,-200,-6
O=C(CSCC(=O)Nc1ccccc1)N/N=C/c1c(O)ccc2ccccc12,12,51*,6,93*,5,69*
O=C(/C=C/c1cccs1)Nc1scc(-c2ccccc2)c1C(=O)O,60*,-1,15,-34,-142,-26
CC1C/C(=C\c2cccnc2)C(=O)/C(=C/c2cccnc2)C1 (centres undefined),103*,92*,52*,71,93*,97*
Cc1oc(-c2cccc(Cl)c2)nc1CN1CCC(C(=O)NCc2ccco2)CC1,-5,2,-4,-8,-6,6
Cc1sc2ncn(CC(=O)N3CCC(C(N)=O)CC3)c(=O)c2c1S(=O)(=O)N1CCOCC1,4,46*,-18,-5,8,-2
